Compound activity from PubChem.
A selection: hits, their analogues and other compounds. The true share with any hit is near 4.7%.
HSP90 refold inh = HSP90 inhibitors, primary screen, cell lysate, luminescence; 0.91% of 290,000 active; inhibition, % at 5.6 µM; Rabbit reticulocyte lysate, luciferase refolding luminescence, 3 h; AID 1789, 2009;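 active = inhibition above the screen-wide mean plus 3 SD, computed separately per campaign, cut at about 16% in these data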;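 also: inhibitors lower the luminescence because luciferase stays unfolded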
HSF1 inh = HSF1 inhibitors in luciferase reporter cells, primary screen, cell-based, NIH3T3, luminescence. NIH3T3-HGL HSE-luciferase, MG132-induced, luminescence 8 h; active compounds read low. activity change, negative = inhibition, % at 7.5 µM (by protocol). 0.77% of 300,000 active;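 active = more than half of replicate wells show activity change below -50%, luminescence cut by over half; inconclusive = some wells, but at most half, below -50%; inactive = no replicate well below -50%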;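 also: luciferase reports HSF-1 transcriptional activity via heat shock element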
TROY signal inh = inhibitors of TROY-driven NF-kB signaling, primary screen, Q293 LMP1-TROYcd cells, NF-kB luciferase, uHTS; inhibition, % at 10 µM; 0.98% of 360,000 active; AID 1347056, 2019; Q293 LMP1-TROYcd NF-kB luciferase reporter, 4 h;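 active = compounds whose plate-normalised and pattern-corrected inhibition of the luciferase reporter signal at the single screening dose is 50% or more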
EBV LMP1 NFkB = EBV LMP1-driven NF-kappaB luciferase reporter inhibitors, primary screen, cell-based, luminescence, single point; LMP1-induced NF-kappaB luciferase reporter cells; inhibition, % at 12.5 µM; 0.69% of 350,000 active; in the data active = inhibition above about 41%; inconclusive = no clear call, values can overlap the other calls
HSF1 activator = HSF-1 activators, primary screen, NIH3T3-HGL cells, MG132 stress, luminescence, single point; NIH3T3-HGL HSF-1 luciferase reporter, 8 h; 100% = twice DMSO control signal; activation, % at 9 µM; 1.7% of 300,000 active; AID 504408, 2011;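 active = mean replicate activation of at least 50% with a set share of replicates each reaching 50%; inconclusive = only one of those two conditions met; inactive = mean below 50% and too few replicates reaching it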
TWEAK-Fn14 inh = inhibitors of TWEAK-Fn14 signaling, primary screen, luciferase reporter cells, uHTS. TWEAK-stimulated Fn14 reporter cells, luciferase luminescence, 8 h. inhibition, % at 10 µM. 2% of 360,000 active. AID 1159606, 2016; in the data active = inhibition above about 50%
Each line names hits and unclear results; the compound was inactive in the other large screens.

CCOC(=O)[C@]12CCC=C1N(CCC1=CCCCC1)C(=O)[C@H](CC(=O)N1CCOCC1)C2	none (no result: HSP90 refold inh, HSF1 inh, EBV LMP1 NFkB, HSF1 activator)
Cc1cc(C)n(-c2ccc(C(=O)O)cc2)n1	none
CCOC(=O)C1(C)CCN1C(=O)c1ccc2c(c1)CCO2 (stereo not given)	none (no result: HSP90 refold inh, HSF1 inh, EBV LMP1 NFkB, HSF1 activator)
O=C1NC(c2ccncc2)Nc2ccccc21 (stereo not given)	none (no result: TROY signal inh, TWEAK-Fn14 inh)
CN(C)C(=O)CSc1ncccc1-c1nc2ccccc2[nH]1	none
COc1ccc(/C=N/OCC(=O)Nc2nc3ccccc3s2)cc1OC	none (no result: HSF1 inh, HSF1 activator)
O=C(NCc1nnc(SCc2ccc(F)cc2)n1-c1ccccc1)C12CC3CC(CC(C3)C1)C2	HSF1 activator 62.1
O=C(C[n+]1cccc(CO)c1)Nc1nc2ccccc2s1	TROY signal inh 67
CC(=O)c1cccc(NC(=O)c2cnn3ccccc23)c1	none
Cc1cc(NC(=O)c2ccccc2NS(=O)(=O)c2c(C)c(C)cc(C)c2C)no1	TROY signal inh 53
CCc1nnc(N/N=C/c2cc(Br)c(O)cc2O)n1N	HSF1 activator 57
NC(=O)CSc1nnc2sc3ccccc3n12	TWEAK-Fn14 inh 85 (no result: TROY signal inh)
COc1ccc(CN2C(=O)C(CC(=O)NC3CC3)CC(C(=O)N(C)C)=C2C)cc1 (stereo not given)	none (no result: HSP90 refold inh, HSF1 inh, HSF1 activator)
COc1cccc(C(=O)O/N=C(\N)c2ccc([N+](=O)[O-])cc2)c1	HSF1 activator 59.5
CC(=O)NC(c1ccc(N(C)C)cc1)c1cc(Cl)c2cccnc2c1O (stereo not given)	none (no result: HSP90 refold inh, HSF1 inh, HSF1 activator)
CC1=NC(=O)C(N=Nc2cccc(C(=O)O)c2)N1c1ccccc1 (stereo not given)	HSP90 refold inh 16.6
COc1ccc(OC)c(NC(=O)Nc2nc(C(N)c3ccccc3Cl)cs2)c1 (stereo not given)	none (no result: HSP90 refold inh, HSF1 inh, EBV LMP1 NFkB, HSF1 activator)
Oc1c(/C=N/c2ccccn2)sc2ccccc12	none
O=S(=O)(c1cc(Cl)ccc1Cl)N1CC2CCCN2c2ccc(C(F)(F)F)cc21 (stereo not given)	HSF1 activator 70
O=C1CC(N2CCSCC2)C(=O)N1c1ccccc1 (stereo not given)	none
CC1CCN(CCn2c(=S)[nH]c3cc4c(cc3c2=O)OCO4)CC1	none
CC1(C(=O)O)CCCN1C(=O)c1ccccc1OC(F)(F)F (stereo not given)	none (no result: HSP90 refold inh, HSF1 inh, EBV LMP1 NFkB, HSF1 activator)
Cc1ccc(S(=O)(=O)C2(C(=O)N3CCN(c4ccccc4F)CC3)CC2)cc1	TWEAK-Fn14 inh 66
CC1=C(C(=O)N(C)C)CC(CC(=O)NC2CCCCC2)C(=O)N1CCCN1CCCC1=O (stereo not given)	none (no result: HSP90 refold inh, HSF1 inh, HSF1 activator)
O=C(N/C(=C\c1ccc(Br)cc1)C(=O)N1CCOCC1)c1ccc(Br)o1	none
CN(C)Cc1csc(NC(=O)Nc2ccccc2Cc2ccccc2)n1	none (no result: HSP90 refold inh, HSF1 inh, EBV LMP1 NFkB, HSF1 activator)
CCOc1ccc(-c2nc(CSCC(=O)NC3CC3)c(C)o2)cc1	HSF1 inh -84
COc1ccc(C(=O)Nn2c(C)nc3ccccc3c2=O)cc1OC	TROY signal inh 59
COc1cccc(C(=O)NCCC2=CCCCC2)c1	HSF1 activator inconclusive, TWEAK-Fn14 inh 51
COc1ccc(-c2nc(NCCN(C)C)nc3ccsc23)c(C)c1	none (no result: HSP90 refold inh, HSF1 inh, EBV LMP1 NFkB, HSF1 activator)
Nc1ccc2nn(-c3ccccc3)nc2c1	none (no result: HSF1 inh, HSF1 activator)
CC1C(=O)N(Cc2cn(Cc3ccco3)nn2)CCS(=O)(=O)N1Cc1ccc(-c2cccc(N(C)C)c2)cc1 (stereo not given)	none (no result: HSP90 refold inh, HSF1 inh, HSF1 activator)
CC(=O)c1ccc2noc(-c3ccccc3)c2c1	none
Cc1cc(C)n(-c2nc3ccccc3nc2N2CCN(C(=O)c3ccc(F)cc3)CC2)n1	HSF1 activator 62
CCC(C)NCC(O)COCc1ccc(Cl)cc1 (stereo not given)	none
O=c1[nH]c(SCc2ccc(Cl)cc2)nc2ccccc12	HSF1 activator 66
O=[N+]([O-])c1ccccc1N/N=C\c1ccccc1Cl	none
COc1ccccc1NC(=S)N(Cc1ccco1)Cc1cc2cccc(C)c2[nH]c1=O	HSF1 activator 119
CC(C)NC(=O)NC(=O)COC(=O)CCCSc1nc2ccccc2s1	none
O=C1c2ccccc2CN2C(=O)c3ccccc3CN12	none
COc1ccc(C2=C(CN(C)C)C(c3ccccc3)c3ccccc3O2)cc1 (stereo not given)	EBV LMP1 NFkB 78.1
COc1ccc(CNC(C)CCc2ccccc2)cc1 (stereo not given)	HSF1 inh -67
CCN(CCS(=O)(=O)c1ccc(Cl)cc1)C(=O)Nc1ccccc1	HSF1 inh -64 (no result: EBV LMP1 NFkB)
CSc1nc(NC(C)(C)C)nc(Oc2ccc(=O)[nH]n2)n1	HSF1 activator 52
CC(=O)/C=C/c1ccccc1O	EBV LMP1 NFkB 52
CCN(CC)S(=O)(=O)c1ccc2oc(C(=O)NC3CC3)c(C)c2c1	none
COc1cc(/C=C/CNC[C@H]2O[C@@H](n3cnc4c(=O)[nH]c(N)nc43)[C@H](O)[C@@H]2O)ccc1O	none (no result: HSP90 refold inh, HSF1 inh, EBV LMP1 NFkB, HSF1 activator)
C/C(CC(=O)Nc1ccc(C)c(Cl)c1)=N\NC(=O)c1ccccn1	HSF1 activator 206
CC(C)OC(=O)CNc1n[nH]c(=S)[nH]c1=O	HSP90 refold inh 16.8
COc1ccc(NC(=O)C2=C(C)NC(=S)NC2c2ccc(O)c(OC)c2)cc1 (stereo not given)	none
CCn1c(C)nc2cc(C(=O)OC(C(F)(F)C(F)F)C(F)(F)C(F)F)ccc21	TROY signal inh 57
O=C(/C=C/Nc1ccccc1O)c1ccco1	none
Cc1cc(C)c2nc(C(F)(F)F)c(C#N)c(N)c2c1	HSF1 inh -62, TWEAK-Fn14 inh 70
Clc1ccccc1CSc1ncn(-c2ccccc2)n1	HSF1 activator 67
CCCC(=O)NC(c1ccc(OC)c(OC)c1)c1cc(Cl)c2cccnc2c1O (stereo not given)	none
O=C(CNC(=O)c1cccs1)c1ccc(Br)cc1	TWEAK-Fn14 inh 55
CCc1nonc1NC(=O)c1oc2ccc(F)cc2c1C	EBV LMP1 NFkB 42
CCCCC[C@@H](C)N1C[C@H](COCc2ccccc2)Oc2cc(N3CCC[C@H]3CO)ccc2S1(=O)=O	none (no result: HSP90 refold inh, HSF1 inh, EBV LMP1 NFkB, HSF1 activator)
CC(Oc1ccc(Cl)cc1Cl)c1nc(-c2ccc(NC(=O)c3cccnc3)cc2)no1 (stereo not given)	none
